From PubChem BioAssay
IL1B secr inh: inhibitors of inflammasome signaling (IL-1 beta secretion); AID 743279; 4.7% of 360,000 active; activity change, % at 57.5 µM; THP-1 LPS/ATP IL-1B secretion, AlphaLISA, 16 h; active compounds read low; in the data active = activity change below about -50%; inconclusive = mostly about -30% to -49%
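THP-1 cells pretreated 1 hr with compounds (up to 57.5 uM final), then stimulated with LPS (250 ng/mL final) plus ATP (1.25 mM final); secreted IL-1B measured by AlphaLISA after 16 hr, decreased signal indicating inhibition.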
DT40 TDP1 no CPT: qHTS for Inhibitors of human tyrosyl-DNA phosphodiesterase 1 (TDP1): qHTS in cells in absence of CPT. DT40 Tdp1-/- hTDP1 cells, no CPT, ATP luminescence, 48 h. Potency, µM (highest dose often 46.2 µM), hits mostly inhibitors. 15% of 420,000 active; note: nearly all actives have a fitted effect of over 55% in size
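Seeded 400 DT40-hTDP1 cells/well (vehicle DMSO, no 20 nM CPT); pinned compounds; ≥48 hr at 37 °C; CellTiter-Glo luminescence as viability measure.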
DT40 TDP1 CPT: DT40-hTDP1 cell growth loss with CPT; chicken DT40 Tdp1-/-;hTDP1 cells + 20 nM CPT, ATP luminescence, 48 h; Potency, µM (top dose mostly 46.2 µM), most hits filed as inhibitors; 12% of 420,000 active; AID 686979; note: nearly all actives have a fitted effect of over 55% in size
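Cell growth measured by CellTiter-Glo luminescence after a minimum 48 h, 37 C compound exposure with 20 nM CPT in Tdp1-knockout DT40 cells stably expressing hTDP1, seeded 400/well; qHTS titration format.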
HT1080NT lethal: kills 2HG-producing HT-1080-NT fibrosarcoma cells | HT-1080-NT fibrosarcoma viability, CellTiter-Glo ATP luminescence, 48 h | Potency, µM (titrated, usually from 46.1 µM), hits mostly cytotoxic | AID 686970 | 1.6% of 360,000 active;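 note: NT is the 2HG producing partner of a matched IDH1 knockdown line; nearly all actives have a fitted effect of over 55% in size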
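HT-1080-NT fibrosarcoma cells (2HG-overproducing), 750 cells/well in RPMI with 5% FBS, dosed after 2 h and incubated 48 h at 37C. CellTiter-Glo luminescence normalized to DMSO and no-cell wells; concentration-response curves fitted and classed.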
HT1080 IDH1KD tx: kills HT-1080 cells with IDH1 knockdown. AID 686971. 2% of 360,000 active. Potency, µM (doses to about 46.1 µM), actives largely listed as cytotoxic. HT-1080 IDH1 knockdown viability, ATP luminescence, 48 h
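Cytotoxicity counter-line: IDH1KD HT-1080, 48 h, CellTiter-Glo. Curves classed by r2, magnitude and activity.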
Numbers stand for hits; 0 = inactive; ? = inconclusive; - = no result shown; ! = not confirmed by another sample; [ ] = remark or other dose. In the library only some 19% were active in any assay of this set; here they are far more common. Unless noted, calls come from the whole dose curve; as a rule, active = well fitted curve in the direction sought with a large enough effect; inconclusive = small, poorly fitted or top-dose-only effect, or another doubt; inactive = no such curve, though single readings can be large; an effect the other way counts as inactive or inconclusive.

SMILES	IL1B secr inh	DT40 TDP1 no CPT	DT40 TDP1 CPT	HT1080NT lethal	HT1080 IDH1KD tx
c1ccc(C(=C2CCCO2)c2ccccc2)cc1	0	0	0	0	0
COc1ccc(CN2C(=O)C(CC(C)C)Nc3ncnc(N4CCN(c5ccccc5)CC4)c32)cc1 (stereo not drawn)	-62!	?	18µM	?	0
C=C[C@H](CC(C)C)N(Cc1ccccc1)S(=O)(=O)N(Cc1ccc(OC)cc1)[C@H](C=C)CC(C)C	0	13µM	?	0	0
Cc1ccc(S(=O)(=O)NCC2CCC(C(=O)NCCc3ccc(Cl)cc3)CC2)cc1 (stereo not drawn)	-	0	0	-	-
Cc1ccc(S(=O)(=O)N(C)C[C@@H]2Oc3ccc(NC(=O)Nc4cccc5ccccc45)cc3C(=O)N([C@H](C)CO)C[C@H]2C)cc1	0	23µM	?	0	0
CCNC(=O)/C(=C/c1ccco1)NC(=O)/C=C/c1ccccc1	0	0	0	0	0
Fc1cccc(NC(=S)NCc2ccc(Cl)cc2)c1	0	?	?	0	0
N#Cc1c(N)n(Cc2ccccc2)c(=O)c2cc([N+](=O)[O-])ccc12	0	18.4µM	16.4µM	0	0
Cc1ccc(S(=O)(=O)N2CCC(=O)N(C(COCc3cccc(C)c3)C(C)C)CC2)cc1 (stereo not drawn)	0	?	?	0	0
CCNC(=O)NC(=O)COC(=O)C1CSC2(C)CCC(=O)N12 (stereo not drawn)	0	0	0	0	0
O=C(CN1C(=O)/C(=C/c2ccc(C(F)(F)F)cc2)Sc2ccccc21)NCCCN1CCOCC1	?	?	25.9µM	?	?
CC(C)CCCC(C)C1CCC2C3CC=C4CC(=O)CC[C@@]4(C)C3CC[C@@]12C (stereo partly drawn)	-	0	0	-	-
Cc1ccc(S(=O)(=O)Nc2cc(Cl)c3oc4c(c3c2)CCCC4)cc1	-	13µM	?	-	-
CC(=O)Nc1ccc(C(=O)Nc2cccc(S(=O)(=O)N(C)c3ccccc3)c2)cc1	0	?	18.4µM	0	0
CCn1c(C)c(C)c2cc(C(=O)NC3CCCCCC3)ccc21	0	21µM	16µM	0	0
COc1cc(C(=O)NCC(c2ccc(N(C)C)cc2)N2CCCC2)cc(OC)c1OC (stereo not drawn)	-	?	18µM	-	-
N#Cc1ccccc1NC(=O)C(=O)NCC(c1ccc2c(c1)OCO2)N1CCOCC1 (stereo not drawn)	-	0	0	-	-
CN(Cc1ccccc1)C(=O)C1CCN(S(=O)(=O)Cc2ccccc2)CC1	-	0	0	-	-
Cc1ccc(N2CCN(C(=O)CCS(=O)(=O)c3cc4c(cc3Cl)NC(=O)CO4)CC2)c(C)c1	-	20.6µM	23.1µM	-	-
COc1ccc(C)cc1NC(=O)c1cc(S(=O)(=O)N2CCCCC2)c[nH]1	-	?	0	-	-
COc1ccc(C2Nc3ccc(NC(C)=O)cc3C(=O)N2Cc2cccc(Cl)c2)cc1COc1ccc(NC(C)=O)cc1 (stereo not drawn)	-	10µM	12.6µM	0	0
CCOC(=O)N1C/C(=C\c2ccccc2)C(=O)/C(=C/c2ccccc2)C1	?	3.66µM	4.61µM	?	?
O=C(/C=C/c1cccc(Cl)c1)Nn1c(-c2cccs2)nc2ccccc2c1=O	-55	0	0	0	0
COc1ccc(OC)c(CNC(=O)c2ccc(C)c(NC(=O)c3nsc4ccccc34)c2)c1	-	?	18.4µM	-	-
COc1ccc(/C=C/C(=O)N(C)C2CCS(=O)(=O)C2)cc1OC (stereo not drawn)	0	0	0	0	0
SMILES	IL1B secr inh	DT40 TDP1 no CPT	DT40 TDP1 CPT	HT1080NT lethal	HT1080 IDH1KD tx
COC(=O)c1ccc(NC(=S)NN2CCCCC2c2cccnc2)cc1 (stereo not drawn)	0	0	0	0	0
Cc1cc(=O)c2c(O)c3c(O)cc(O)c4c5c(O)cc(O)c6c(O)c7c(=O)cc(C)c8c1c2c(c34)c(c65)c78	-	8.2µM	16µM	-	-
COc1ccc(CN(C(=O)c2ccccc2F)C2CCS(=O)(=O)C2)cc1 (stereo not drawn)	-	0	0	-	-
O=C(C[C@@H]1C/C=C\C[C@H](NC(=O)OCC2c3ccccc3-c3ccccc32)C(=O)OC[C@H]2CCCN2C1=O)NCCO	0	?	?	0	0
Cc1ccc(NC(=O)c2sc(Cl)nc2C)c(C)c1	-65	0	0	0	0
O=C(CSC1=NCCN1)NC(c1ccccc1)c1ccccc1	-105.1	20.6µM	?	?	?
CC(=O)c1ccc(S(=O)(=O)N2CCN(C(=O)CSc3ccc(C)c(C)c3)CC2)cc1	0	?	?	0	0
Cc1cc(C2=NNC(=NC3CC3)SC2)c(C)n1-c1ccccc1F	0	20.6µM	16.4µM	?	?
O=c1cc(-c2ccco2)oc2c1ccc1ccccc12	0	0	0	0	0
